The record followed here is PubChem BioAssay (NCI).

Values joined by “and” are separate entries in the source; they are usually repeats but may differ in a detail not shown here. Equal values may be shown once. About 79,000 compounds went through this panel and 15% of them were active in at least one assay; those are over-represented in the sample as a whole. Unmarked numbers belong to inactive results. Active and inactive are the calls of the source. Rule as the data show it: active = growth inhibition above about 70%; inactive = the rest.

The first test is described as follows: NCI Yeast Anticancer Drug Screen. Data for the mlh1 rad18 strain (AID 175). The note with it: S. cerevisiae mlh1 rad18 strain growth inhibition; at 5.0 µM (retest, dose inferred, filed as 0.5); stronger effect = higher value. How it is done: Growth inhibition of yeast strains with defined genetic alterations is measured as a screen for potential anti-cancer activity. Selected strains with alterations in DNA damage repair or cell cycle control were exposed to compounds and growth inhibition was measured relative to vehicle treated controls. The strain used in this assay is mlh1 rad18
Turning to `Cc1cc(CCN)c(C)c2c1sc1ccccc12`, the growth inhibition is 81% (active).

As for `CCOP(=O)(N=Nc1cccnc1)OCC`, the growth inhibition is 2%.

Take `C/C(=N\N=C(/[Se])N1CCC(C)CC1)c1ccccn1`: the growth inhibition was 4%.

Regarding `Oc1c(I)cc(I)cc1I`, the growth inhibition was -3%.

As to `CCCCCCCCCC(=O)[O][Hg][c]1ccccc1`, the growth inhibition was 99% (active).

For `Sc1nc2ccccc2s1.Sc1nc2ccccc2s1.Sc1nc2ccccc2s1.Sc1nc2ccccc2s1.[Cl][Rh][Cl]`, the growth inhibition is 43%.

For the compound `C[CH2][Sn]([CH2]C)([CH2]C)[CH2]C`, the growth inhibition is -8%.

Regarding `C/C(=C\c1ccc(Cl)c(Cl)c1)[N+](=O)[O-]`, the growth inhibition is 8%.

`O=C1CCCC1Cl` (stereo not given): the growth inhibition was -3%.

In the case of `CC[S+](C)c1ccc(-c2c3nc(c(-c4ccc([S+](C)CC)cc4)c4ccc([nH]4)c(-c4ccc([S+](C)CC)cc4)c4nc(c(-c5ccc([S+](C)CC)cc5)c5ccc2[nH]5)C=C4)C=C3)cc1` (stereo not given), the growth inhibition was 96% (active).

The same test, now with this note: S. cerevisiae mlh1 rad18 strain growth inhibition; at 50.0 µM (retest, dose inferred, filed as 5.0); stronger effect = higher value.
In the case of `Cc1cc(CCN)c(C)c2c1sc1ccccc12`, the growth inhibition is 100% (active).

As to `CCOP(=O)(N=Nc1cccnc1)OCC`, the growth inhibition was -17%.

On to `C/C(=N\N=C(/[Se])N1CCC(C)CC1)c1ccccn1`, for which the growth inhibition is 76% (active).

Turning to `Oc1c(I)cc(I)cc1I`, the growth inhibition was 92% (active).

Take `CCCCCCCCCC(=O)[O][Hg][c]1ccccc1`: the growth inhibition was 99% (active).

Turning to `Sc1nc2ccccc2s1.Sc1nc2ccccc2s1.Sc1nc2ccccc2s1.Sc1nc2ccccc2s1.[Cl][Rh][Cl]`, the growth inhibition was 96% (active).

Regarding `C[CH2][Sn]([CH2]C)([CH2]C)[CH2]C`, the growth inhibition was 44%.

For `C/C(=C\c1ccc(Cl)c(Cl)c1)[N+](=O)[O-]`, the growth inhibition was 54%.

For `O=C1CCCC1Cl` (stereo not given), the growth inhibition is 3%.

For the compound `CC[S+](C)c1ccc(-c2c3nc(c(-c4ccc([S+](C)CC)cc4)c4ccc([nH]4)c(-c4ccc([S+](C)CC)cc4)c4nc(c(-c5ccc([S+](C)CC)cc5)c5ccc2[nH]5)C=C4)C=C3)cc1` (stereo not given), the growth inhibition is 95% (active).

The test is the same for the next values; noted with them: S. cerevisiae mlh1 rad18 strain growth inhibition; at 50.0 µM; stronger effect = higher value.
As for `S=C=NCc1ccccc1`, the growth inhibition is 1.9%.

Consider `Cc1cc(CCN)c(C)c2c1sc1ccccc12`, for which the growth inhibition was 99.7% (active).

Take `CCCC[As](=O)(O)C(C)C`: the growth inhibition is 14.1%.

For the compound `CCOP(=O)(N=Nc1cccnc1)OCC`, the growth inhibition was 39.1%.

As for `C/C(=N\N=C(/[Se])N1CCC(C)CC1)c1ccccn1`, the growth inhibition is 98% (active).

As to `Oc1c(I)cc(I)cc1I`, the growth inhibition was 63.4%.

Turning to `O=[N+]([O-])c1ccc(OCc2ccc(COc3ccc(S(=O)(=O)F)cc3)cc2)c(Cl)c1`, the growth inhibition was -7.5%.

Regarding `CC12OCCN1CCO2`, the growth inhibition is 4%.

Regarding `CCCCCCCCCC(=O)[O][Hg][c]1ccccc1`, the growth inhibition is 99.1% (active).

With `CC1C2Cc3ccc(O)cc3C1(C)CCN2C` (stereo not given), the growth inhibition is 16.1%.

Regarding `Sc1nc2ccccc2s1.Sc1nc2ccccc2s1.Sc1nc2ccccc2s1.Sc1nc2ccccc2s1.[Cl][Rh][Cl]`, the growth inhibition was 97.7% (active).

Regarding `CCOC(=O)c1cc(N(CCCl)CCCl)ccc1OC(=O)CC`, the growth inhibition was 30.1%.

As for `CN1CCC2CCCCN2CC1=O` (stereo not given), the growth inhibition was -4%.

Turning to `C=C(C)C1(CC)C(=O)NC(=O)N(C)C1=O` (stereo not given), the growth inhibition was -7.95% and -13.1%.

For the compound `C/C(=C\c1ccc(Cl)c(Cl)c1)[N+](=O)[O-]`, the growth inhibition was 23.1%.

For the compound `CCOP1(=S)NNP(=S)(OCC)NN1` (stereo not given), the growth inhibition is 8.85%.

On to `O=C1CCCC1Cl` (stereo not given), for which the growth inhibition was 56.9%.

As to `CC1N=NNN1C` (stereo not given), the growth inhibition was -8.65%.

As to `C=CCc1cc(C=C(C#N)C#N)cc(OC)c1O`, the growth inhibition is 11.7%.

For `CC[S+](C)c1ccc(-c2c3nc(c(-c4ccc([S+](C)CC)cc4)c4ccc([nH]4)c(-c4ccc([S+](C)CC)cc4)c4nc(c(-c5ccc([S+](C)CC)cc5)c5ccc2[nH]5)C=C4)C=C3)cc1` (stereo not given), the growth inhibition was 88.5% (active).
